Source: PubChem BioAssay (National Center for Advancing Translational Sciences (NCATS))
The list is not random: actives were taken first. Their share in the collection is about 8.7%.
HP1b chromo inh – HP1-beta chromodomain-methylated histone interaction inhibition; 0.56% of 390,000 active; Potency, µM (titrated, usually from 114 µM), for the others: at the highest dose activity change, negative = inhibition, usual class: inhibitors; P83916; AlphaScreen HP1-beta / biotin-H3K9me3 peptide binding; further: nearly all actives have a fitted effect of over 70% in size
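Compound inhibition of the preformed complex between 50 nM HP1-beta and 50 nM biotinylated H3K9me3 peptide was read by AlphaScreen. Buffer was PBS pH 7.4 with 0.01% Tween-20. Incubations ran 30 min at room temperature, with 10 ug/mL donor/acceptor beads.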
G9a inh – inhibitors of human histone lysine methyltransferase G9a. Q96KQ7. 8.8% of 350,000 active. Potency, µM (top dose mostly 102 µM), for inactives: at the highest dose activity, negative = inhibition, actives largely listed as inhibitors. G9a H3K9 monomethylation, AlphaScreen, 2 h; further: on the % scale 0 is the no-effect control and ±100 the full control effect; nearly all actives have a fitted effect of over 75% in size
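Chemiluminescent proximity detection of H3K9 monomethylation, read after 10 min bead incubation in the dark. Reaction: 20 nM G9a, 500 nM biotin-H3K9 peptide, 20 uM SAM cofactor, 2 h, room temperature, following 15 min enzyme-compound preincubation.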
BAZ2B inh – blocks human BAZ2B | Q9UIF8 | AlphaScreen BAZ2B-H3K14Ac peptide displacement | Potency, µM (series often up to 114 µM), without a hit: at the top dose activity change, negative = inhibition, actives largely listed as inhibitors | 4.4% of 360,000 active; further: on the % scale 0 is the no-effect control and ±100 the full control effect; nearly all actives have a fitted effect of over 60% in size
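AlphaScreen luminescence quantifies BAZ2B engagement of H3K14Ac peptide; the protein and biotinylated peptide are both at 50 nM final, buffer PBS pH 7.4 with 0.01% Tween-20, all steps at room temperature.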
ALOX12 inh – ALOX12 (human) lipoxygenase inhibition; 1.1% of 580,000 active; AID 1671190; P18054; Potency, µM (top dose mostly 108 µM), for the others: at the top dose activity change, negative = inhibition, hits mostly inhibitors; purified 12hLO, xylenol orange hydroperoxide absorbance; further: on the % scale 0 is the no-effect control and ±100 the full control effect
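Purified human 12hLO at 150 nM in 25 mM Hepes, 0.01% Triton X-100, pH 7.0, preincubated 15 min at room temperature with compound. Reaction started with 40 uM arachidonic acid, 30 min at room temperature. Hydroperoxide measured by Fe-xylenol orange, 573/405 nm absorbance ratio.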
JMJD2A Tudor – JMJD2A Tudor domain (human) inhibition; O75164; AlphaScreen JMJD2A-Tudor / H3K4me3 peptide binding; Potency, µM (top dose mostly 114 µM), for the others: at the top dose activity change, negative = inhibition, actives largely listed as inhibitors; 4.4% of 390,000 active; further: on the % scale 0 is the no-effect control and ±100 the full control effect; nearly all actives have a fitted effect of over 50% in size
Sfp PPTase inh – inhibitors of Bacillus subtilis Sfp phosphopantetheinyl transferase. Q9F4F7. Biochemical Sfp PPTase activity, qHTS. Potency, µM, without a hit: largest response in the series, negative = inhibition, actives largely listed as inhibitors. 3.5% of 310,000 active;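 further: the enzyme is Sfp with the accession as filed and its product quenches rhodamine fluorescence; 0% = enzyme reaction without inhibitor and -100% = no enzyme wells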
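Compounds were incubated with enzyme (final 15 nM) for 15 min at room temperature before substrate addition started the reaction. Fluorescence at 525 nm excitation, 598 nm emission was recorded immediately and after 30 minutes.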
An asterisk follows results filed as active; ? = inconclusive; . = not tested or not shown; ! = not confirmed by another sample; [ ] = another dose, or the depositor's remark. The call rests on the fitted dose curve; in most records, active means well fitted curve in the direction sought with a large enough effect; inconclusive means small, poorly fitted or top-dose-only effect, or another doubt; inactive means no such curve, though single readings can be large; an effect the other way counts as inactive or inconclusive. Potency means the concentration at half of the fitted maximal effect.

SMILES | HP1b chromo inh | G9a inh | BAZ2B inh | ALOX12 inh | JMJD2A Tudor | Sfp PPTase inh
O=C(Cn1cccc1-c1nc(-c2ccc(F)cc2)no1)Nc1ccccc1 | . | . | . | 8.8% | . | .
Cc1ccc(-c2noc(-c3nc(Cc4ccc(F)cc4)no3)n2)cc1 | . | . | . | 31.9% | . | .
N#CC1=C2SCCN2C(=O)C(C#N)C12CCCCC2 (centres undefined) | 18.6% | 22.4µM* | -38.2% | 0.0% | -25.4% | 5.3%
C=C(C)Cn1c(SCc2ccccc2Cl)nc2c1c(=O)n(C)c(=O)n2C | . | . | . | -13.3% | . | .
CC(C)C(=O)Nc1ccc([N+](=O)[O-])cc1 | . | . | . | 2.0% | . | .
COc1ccc(CCC(=O)N2CCC[C@H]2c2nc(-c3ccc(OC)cc3)no2)cc1 | . | . | . | -26.9% | . | .
CSc1nc(-c2ccco2)nn1C(=O)c1ccccc1 | 55.1% | ? | ? | 423.9% | -6.1% | 14.1µM*
Cc1nn(CC(=O)Nc2ccc3c(c2)nc(Cn2ccc4ccccc42)n3C)c(=O)c2ccccc12 | . | . | . | 20.8% | . | .
COC(=O)C1=C(C)N(Cc2ccccc2)C(=S)NC1c1cccc(Br)c1 (centres undefined) | . | . | . | 39.8µM* | . | .
COc1cccc(N2CCN(C(=O)c3cccc(NC(=O)c4nsc5ccccc45)c3)CC2)c1 | -2.7%[57 µM] | -32.1%[59 µM] | -12.2% | -1.6% | -35.1% | .
Cc1ccccc1S(=O)(=O)N1CCN(C2CCN(Cc3ccccn3)C2=O)CC1 (centres undefined) | . | . | . | 67.7% | . | .
CCCCN(C(=O)CSc1nnc(Nc2ccccc2)s1)c1c(N)n(CCC)c(=O)[nH]c1=O | 36.6% | 39.8µM* | -4.8% | -9.1% | -13.4% | 3.2%
CCOC(=O)N1CCN(c2ccc(Cl)cc2)CC1 | 19.1% | 15.5%[59 µM] | 4.3% | 25.8% | -7.4%[57.1 µM] | 2.5%
O=C(NCCO)c1cccc2c1C(=O)c1ccccc1-2 | 31.2% | ? | 20.9% | -22.0% | -7.5% | 0.9%
CCOC(=O)C1=C(C)N=c2s/c(=C\c3cccc(OCC(=O)O)c3)c(=O)n2C1c1ccccc1OC (centres undefined) | -13.6% | 39.8µM* | 50.1µM* | 2.7% | ? | 79.4µM*
COC(=O)C(C)(C)NC(=O)CNC(=O)OCc1ccccc1 | . | . | . | 1.5% | . | .
Cc1ccc(-c2nc(S(=O)(=O)c3ccccc3)c(SCC(=O)NCC3CCCO3)o2)cc1 (centres undefined) | 6.9% | 35.5µM* | -3.2% | ? | -12.9% | -9.4%
O=C(Nc1ccc2c(c1)C(=O)N1CCC[C@H]1C(=O)N2)c1cc(-c2cccnc2)n[nH]1 | . | . | . | 30.2% | . | .
CCn1c(SCC(=O)N/N=C\c2ccccc2OCC(=O)O)nnc1-c1ccc(Cl)cc1 | 33.2% | ? | -8.8% | -18.9% | 1.0% | 1.3%
Cc1ccc(CNC(=O)c2ccc(S(=O)(=O)N3CCCCC3)cc2)cc1 | 22.2% | -6.3% | 4.9% | -13.7% | -21.4% | .
O=C(Nc1ccccc1)C(c1ccccc1)N1CCN(C(=O)C2CC2)CC1 (centres undefined) | . | . | . | 7.7% | . | .
COC(=O)c1ccc(NC(=O)CSc2n[nH]c(-c3ccncc3)n2)cc1 | 46.2% | 35.5µM* | 0.0% | 0.0% | 3.3% | 1.8%
O=C(O)c1ccc(N/N=C/c2cn(Cc3ccccc3F)c3ccccc23)cc1 | -16.0% | 1.9%[12.7 µM] | 39.8µM* | -19.2% | 56.2µM* | ?
CCN(CC)N=Nc1ccc(C(=O)O)cc1 | 39.8% | 2µM* | 1.2% | ? | -2.1% | 1.0%
OCCN(CCO)c1ccc(C(c2ccccc2Cl)c2ccc(N(CCO)CCO)cc2Cl)c(Cl)c1 | -14.4% | 44.7µM* | ? | . | ? | -10.2%
SMILES | HP1b chromo inh | G9a inh | BAZ2B inh | ALOX12 inh | JMJD2A Tudor | Sfp PPTase inh
CNC[C@H](CC1CCCCC1)NC[C@H](Cc1ccccc1)NCCC12CC3CC(CC(C3)C1)C2 | 20.4% | 44.7µM* | ? | 0.0% | -35.5% | 44.7µM*
Cc1cc(C(=O)O)ccc1-c1ccc(/C=N/n2cnnc2)o1 | 33.0% | 56.2µM* | 1.5% | 81.2% | 2.1% | -7.1%
COc1cccc(NC(=O)CN(C)C(=O)c2ccc(Cl)c(S(=O)(=O)N3CCCCCC3)c2)c1 | -1.4% | 70.8µM* | 10.5% | -16.8% | -21.8% | .
CN(Cc1cccnc1)Cc1c(C(=O)N2CCc3ccccc3C2)nc2ccc(Cl)cn12 | 30.5% | 50.1µM* | -23.2% | -5.0% | -21.4% | -5.3%
Oc1ccc(CCc2n[nH]c(=S)n2-c2ccc(F)cc2)cc1 | 17.5% | 6.31µM* | -14.7% | 25.1µM* | 25.1µM* | 5.1%
CSc1ccc(C2C(C#N)=C(N)Oc3c2ccc2ccccc32)cc1 (centres undefined) | . | . | . | 0.0% | . | .
CCC(C)NC(=O)CN1C(=O)c2cccnc2Sc2ccccc21 (centres undefined) | 66.9% | 3.4%[59 µM] | -33.0% | -7.8% | 0.7% | .
O=C(NNS(=O)(=O)c1ccc(C(=O)NC2CCCC2)cc1)c1ccncc1 | 19.6% | 50.1µM* | -29.6% | -16.0% | 1.26µM* | -13.5%
O=C1/C(=C\c2cc(Br)cc(Br)c2O)SC(=S)N1Cc1ccccc1 | 31.6µM* | -9.6%[2.33 µM] | 10µM* | . | 28.2µM* | 63.1µM*
CCN(CC)CCCC(C)NC(=O)c1c(NC(=O)c2ccccc2)sc2c1CCCC2 (centres undefined) | -10.4% | 79.4µM* | -13.9% | ? | 44.7µM* | -18.5%
CCN(CCCNC(=O)CNC(=O)c1nn(-c2ccc(OC)cc2)c(=O)c2ccccc12)c1cccc(C)c1 | -19.8% | 31.6µM* | -38.7% | -58.2% | ? | 12.9%
COc1ccc(OC)c(NC(=O)C2CCN(S(C)(=O)=O)CC2)c1 | 6.2% | ? | -4.5% | 0.7% | 2.6% | 0.2%
O=C(CCCc1nc2ccccc2o1)NCc1ccccc1F | . | . | . | -15.0% | . | .
